# The supplement of paper PMC8728848
# This is one part of a sample in which the strongest signals are shown more often than they occur.
# Experiments:
# Experiment in all cases: glycan array binding signal (z-score within array); higher = stronger binding
# Conditions in all cases: glycan notation: IUPAC condensed, linker removed
# Fuc(a1-2)Gal = target: Fuc(a1-2)Gal
# In short: (§1)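 Arrays were curated from the Consortium for Functional Glycomics database, 3228 in total, and kept only where the protein sequence was available. Binding is expressed as a within-array Z-score. This score was averaged across arrays of the same protein sequence at different concentrations or buffers and across linkers, and negative values can be read as non-binding.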
# Fuc(a1-2)Gal(b1-4)Glc6S = target: Fuc(a1-2)Gal(b1-4)Glc6S
# In short: as §1
# [1] = target: Fuc(a1-2)Gal(b1-4)GlcNAc(b1-2)Man(a1-3)[Fuc(a1-2)Gal(b1-4)GlcNAc(b1-2)Man(a1-6)]Man(b1-4)GlcNAc(b1-4)[Fuc(a1-6)]GlcNAc
# In short: as §1
# [2] = target: Fuc(a1-2)Gal(b1-4)GlcNAc(b1-3)GalNAc
# In short: as §1
# [3] = target: Fuc(a1-2)Gal(b1-4)[Fuc(a1-3)]GlcNAc(b1-3)GalNAc
# In short: as §1
# [4] = target: Fuc(a1-2)Gal(b1-4)[Fuc(a1-3)]GlcNAc(b1-3)[Neu5Ac(a2-6)Gal(b1-4)GlcNAc(b1-6)]Gal(b1-4)Glc
# In short: as §1
# [5] = target: Fuc(a1-2)[Gal(a1-3)]Gal(b1-4)GlcNAc(b1-6)GalNAc
# In short: as §1
# [6] = target: Fuc(a1-2)[Gal(a1-3)]Gal(b1-4)[Fuc(a1-3)]Glc
# In short: as §1
# [7] = target: Fuc(a1-2)[GalNAc(a1-3)]Gal
# In short: as §1
# [8] = target: Fuc(a1-3)[Gal(b1-4)]GlcNAc(b1-2)Man(a1-3)[Fuc(a1-3)[Gal(b1-4)]GlcNAc(b1-2)Man(a1-6)]Man(b1-4)GlcNAc(b1-4)GlcNAc
# In short: as §1
# [9] = target: Fuc(a1-3)[Gal(b1-4)]GlcNAc(b1-2)Man(a1-3)[Fuc(a1-3)[Gal(b1-4)]GlcNAc(b1-2)Man(a1-6)]Man(b1-4)GlcNAc(b1-4)[Fuc(a1-6)]GlcNAc
# In short: as §1
# [10] = target: Fuc(a1-3)[Gal3S(b1-4)]GlcNAc
# In short: as §1
# Fuc(a1-4)GlcNAc = target: Fuc(a1-4)GlcNAc
# In short: as §1
# Fuc(b1-3)GlcNAc = target: Fuc(b1-3)GlcNAc
# In short: as §1
# Gal(a1-3)Gal(b1-3)GlcNAc = target: Gal(a1-3)Gal(b1-3)GlcNAc
# In short: as §1
# [11] = target: Gal(a1-3)Gal(b1-3)GlcNAc(b1-3)GalNAc
# In short: as §1
# Gal(a1-3)Gal(b1-4)Glc = target: Gal(a1-3)Gal(b1-4)Glc
# In short: as §1
# Gal(a1-3)Gal(b1-4)GlcNAc = target: Gal(a1-3)Gal(b1-4)GlcNAc
# In short: as §1
# [12] = target: Gal(a1-3)Gal(b1-4)GlcNAc(b1-3)GalNAc
# In short: as §1
# Gal(a1-4)Gal(b1-4)GlcNAc = target: Gal(a1-4)Gal(b1-4)GlcNAc
# In short: as §1
# [13] = target: Gal(b1-3)GlcNAc(b1-3)Gal(b1-4)GlcNAc(b1-3)Gal(b1-4)GlcNAc(b1-2)[Gal(b1-3)GlcNAc(b1-3)Gal(b1-4)GlcNAc(b1-3)Gal(b1-4)GlcNAc(b1-6)]Man(a1-6)[Gal(b1-3)GlcNAc(b1-3)Gal(b1-4)GlcNAc(b1-3)Gal(b1-4)GlcNAc(b1-2)Man(a1-3)]Man(b1-4)GlcNAc(b1-4)[Fuc(a1-6)]GlcNAc
# In short: as §1
# [14] = target: Gal(b1-3)GlcNAc(b1-3)GalNAc
# In short: as §1
# [15] = target: Gal(b1-3)[Fuc(a1-4)]GlcNAc(b1-2)Man(a1-3)[Gal(b1-3)[Fuc(a1-4)]GlcNAc(b1-2)Man(a1-6)]Man(b1-4)GlcNAc(b1-4)[Fuc(a1-6)]GlcNAc
# In short: as §1
# [16] = target: Gal(b1-3)[Fuc(a1-4)]GlcNAc(b1-3)Gal(b1-3)[Fuc(a1-4)]GlcNAc
# In short: as §1
# Gal(b1-4)Glc = target: Gal(b1-4)Glc
# In short: as §1
# [17] = target: Gal(b1-4)GlcNAc(b1-3)Gal(b1-4)GlcNAc(b1-3)Gal(b1-4)GlcNAc
# In short: as §1
# [18] = target: Gal(b1-4)GlcNAc(b1-3)Gal(b1-4)GlcNAc(b1-3)Gal(b1-4)GlcNAc(b1-2)[Gal(b1-4)GlcNAc(b1-3)Gal(b1-4)GlcNAc(b1-3)Gal(b1-4)GlcNAc(b1-6)]Man(a1-6)[Gal(b1-4)GlcNAc(b1-3)Gal(b1-4)GlcNAc(b1-3)Gal(b1-4)GlcNAc(b1-2)Man(a1-3)]Man(b1-4)GlcNAc(b1-4)[Fuc(a1-6)]GlcNAc
# In short: as §1
# [19] = target: Gal(b1-4)GlcNAc(b1-3)Gal(b1-4)GlcNAc(b1-3)Gal(b1-4)GlcNAc(b1-3)Gal(b1-4)GlcNAc(b1-3)Gal(b1-4)GlcNAc(b1-2)Man(a1-3)[Gal(b1-4)GlcNAc(b1-3)Gal(b1-4)GlcNAc(b1-3)Gal(b1-4)GlcNAc(b1-3)Gal(b1-4)GlcNAc(b1-3)Gal(b1-4)GlcNAc(b1-2)Man(a1-6)]Man(b1-4)GlcNAc(b1-4)[Fuc(a1-6)]GlcNAc
# In short: as §1
# [20] = target: Gal(b1-4)GlcNAc(b1-3)Gal(b1-4)GlcNAc(b1-3)GalNAc
# In short: as §1
# [21] = target: Gal(b1-4)GlcNAc(b1-3)Gal(b1-4)GlcNAc(b1-3)[Gal(b1-4)GlcNAc(b1-3)Gal(b1-4)GlcNAc(b1-6)]GalNAc
# In short: as §1
binder,measurement,setting,value
SP16664D-bth-476-27-476 (Bacteroides thetaiotaomicron) (protein) DDLEVGKNIDESAYSGIYENNAYLRDGKSNLVSKVVELHGETYATTVKMGLSKTPNTATSAKVKIDAAYLETYNKAHNTDFALYPQDLVTFANEGILTVNANTKSAEVEMTIRAGEGLQEDKTYAIPVAISDQSSDITIKDEDAKHCIYLVKDMRNAGDAYKGEGVMQGYLFFEVNDVNPLNTLSFQLENGKLLWDVVVLFAANINYDAEAGRPRVQCNPNVQYLLDNNETLLQPLRRRGVKVLLGLLGNHDITGLAQLSEQGAKDFAREVAQYCKAYNLDGVNYDDEYSNSPDLSNPSLTNPSTAAAARLCYETKQAMPDKLVTVFDWGQMYGVATVDGVDAKEWIDIVVANYGSAAYPIGQMTKKQCSGISMEFNLGGGGSLSASKAQSMIDGGYGWFMGFAPSPAKYGSVFSRLQGGGEVLYGSNVAAPTIFYKKNDPTPYKYPDDL,glycan array binding signal (z-score),Fuc(a1-2)Gal,-0.249
same,glycan array binding signal (z-score),Fuc(a1-2)Gal(b1-4)Glc6S,0.006
same,glycan array binding signal (z-score),[1],0.161
same,glycan array binding signal (z-score),[2],-0.244
same,glycan array binding signal (z-score),[3],0.134
same,glycan array binding signal (z-score),[4],-0.167
same,glycan array binding signal (z-score),[5],0.007
same,glycan array binding signal (z-score),[6],-0.184
same,glycan array binding signal (z-score),[7],-0.152
same,glycan array binding signal (z-score),[8],0.013
same,glycan array binding signal (z-score),[9],3.02
same,glycan array binding signal (z-score),[10],-0.196
same,glycan array binding signal (z-score),Fuc(a1-4)GlcNAc,5.19
same,glycan array binding signal (z-score),Fuc(b1-3)GlcNAc,-0.141
same,glycan array binding signal (z-score),Gal(a1-3)Gal(b1-3)GlcNAc,0.314
same,glycan array binding signal (z-score),[11],-0.337
same,glycan array binding signal (z-score),Gal(a1-3)Gal(b1-4)Glc,-0.117
same,glycan array binding signal (z-score),Gal(a1-3)Gal(b1-4)GlcNAc,-0.212
same,glycan array binding signal (z-score),[12],-0.12
same,glycan array binding signal (z-score),Gal(a1-4)Gal(b1-4)GlcNAc,-0.17
same,glycan array binding signal (z-score),[13],0.144
same,glycan array binding signal (z-score),[14],0.061
same,glycan array binding signal (z-score),[15],0.054
same,glycan array binding signal (z-score),[16],1.49
same,glycan array binding signal (z-score),Gal(b1-4)Glc,-0.258
same,glycan array binding signal (z-score),[17],0.004
same,glycan array binding signal (z-score),[18],1.01
same,glycan array binding signal (z-score),[19],20
same,glycan array binding signal (z-score),[20],-0.091
same,glycan array binding signal (z-score),[21],-0.045
